Test results reported in PubChem BioAssay AID651827 (Vanderbilt Specialized Chemistry Center, 2012).

Test: PubChem AID 651827
Conditions: Ricerca radioligand binding panel, percent inhibition, at 10 µM, stronger effect = higher value

SMILES: CS(=O)(=O)N(CC(=O)NCC1CC1)c1cc(C(F)(F)F)ccc1Cl
- inhibition (Adenosine A2A binding): -8%
- inhibition (Adenosine A3 binding): 1%
- inhibition (EGF receptor binding): 14%
- inhibition (IL-1 receptor binding): 15%
- inhibition (L-type Ca benzothiazepine site): 48%
- inhibition (L-type Ca dihydropyridine site): 36%
- inhibition (Melatonin MT1 binding): 16%
- inhibition (PAF receptor binding): 15%
- inhibition (Purinergic P2Y binding): 20%
- inhibition (Serotonin transporter binding): 15%
- inhibition (Thyroid hormone binding): 16%
- inhibition: -9%
- inhibition (hERG binding): -2%
